Results from PubChem BioAssay.
Activity calls are given as the source filed them.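 How the source made its calls, unless noted: active means fluorescence slope higher than the sample average by over 3 SD (cut at about -0.22 in these data, passing the limit was not always enough); inactive means the rest.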

Assays:
[1] = inhibitors of TNFa-induced NFkB p65 translocation, primary screen, imaging, HUVEC, MLSMR starter and 10KST1 sets (AID 438;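 active means inhibition above 20% together with a positive visual image hit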;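 further: compound added about 3h40 before a 20 min TNFalpha stimulation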;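 on inhibition: signal is the nuclear over cytoplasmic p65 intensity ratio per well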); conditions: HUVEC TNFa-induced p65 nuclear translocation; cell count: measured here: nuclei count (cytotoxicity indicator), at 2.08 µM; inhibition: at 2 µM, stronger effect = higher value, 0% TNFa-plus-vehicle, 100% no-TNFa wells
[2] = reduction of polyQ htt aggregates in cells – imaging, exon1htt(103Q)mCFP cells, high-content imaging, primary screen (AID 483;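 active means visual image review flags a hit and inhibition of aggregation exceeds 20%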;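 further: compound exposure lasted 3 days before fixation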;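 on nuclei count: percent of the per-plate median nuclei count of sample wells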); conditions: exon1htt(103Q)mCFP cell line, aggregate imaging, at 2 µM; inhibition of aggregation: stronger effect = higher value; nuclei count: measured here: cell count, toxicity
[3] = endothelial E-selectin expression blockers – imaging, HUVEC, immunofluorescence, MLSMR starter and 10KST1 sets, primary screen (AID 487;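 active means visually confirmed hit in the image check and inhibition above 20%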;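 on inhibition: signal is fraction of cell area covered by stained E-selectin grains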;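 on nuclei count: 100% = median nuclei count of all wells on the same plate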); conditions: HUVEC TNFalpha-induced E-selectin immunofluorescence imaging, at 2 µM; inhibition: stronger effect = higher value; nuclei count: measured here: cell number, toxicity
[4] = target: Voltage-gated potassium channel subunit beta-2 (Rattus norvegicus) (UniProt P62483); test: inhibitors of rat Kvbeta2 reductase activity – biochemical, NADPH fluorescence, primary screen (AID 622); conditions: recombinant KvBeta, 4-cyanobenzaldehyde reduction, at 10 µM, stronger effect = higher value;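 further: slope of raw intensity against log time taken from 70 to 1610 s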
[5] = target: Voltage-gated potassium channel subunit beta-2 (Rattus norvegicus) (UniProt P62483); test: enhancers of rat Kvbeta2 NADPH turnover – biochemical, NADPH fluorescence, primary screen (AID 623;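 active means NADPH fluorescence slope more negative than the mean of all samples by about 3 SD, 99.7% confidence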;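 further: fluorescence intensity change per second fitted from 20 to 320 s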); conditions: Recombinant KvBeta, NADPH fluorescence decrease slope, 10 min; at 10 µM; stronger effect = lower value
[6] = target: Alpha-2C adrenergic receptor (Homo sapiens) (UniProt P18825); test: compounds altering alpha2C-coupled GIRK flux – cell-based, HEK293 alpha2C/GIRK1/2, thallium flux, primary screen (AID 624;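 active means fluorescence slope after compound addition differing from the mean of all screened samples at 99.7% confidence, in either direction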;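 further: slope of fluorescence ratio to pre-addition baseline per second over 15 to 24 s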); conditions: thallium flux BTC fluorescence, at 10 µM, actives lie on both sides
[7] = blockers of RIG-like receptor reporter activation – cell-based, Sendai virus stimulus, luciferase, 10K MLSCN set, TLR/RLR signaling modifier project, primary screen (AID 602276;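 active means inhibition at or above 50% at 10 µM; inactive means inhibition below 50%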;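 further: firefly luciferase from ISG56 promoter only with Renilla not read in this screen; 0% = Sendai virus plus DMSO and 100% = medium plus DMSO without virus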); conditions: HEK293 RL24 IRF3 luciferase reporter, at 10 µM, stronger effect = higher value
[8] = TLR3 IRF3 reporter activation blockers – cell-based, poly I:C stimulus, luciferase, 10K MLSCN set, primary screen (AID 602277;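 active means inhibition of the reporter signal at or above 50%; inactive means inhibition below 50%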); conditions: HEK293-TLR3 RL24 IRF3 luciferase reporter, at 10 µM, stronger effect = higher value

Sequence of Voltage-gated potassium channel subunit beta-2 (Rattus norvegicus) (P62483 whole entry, looked up): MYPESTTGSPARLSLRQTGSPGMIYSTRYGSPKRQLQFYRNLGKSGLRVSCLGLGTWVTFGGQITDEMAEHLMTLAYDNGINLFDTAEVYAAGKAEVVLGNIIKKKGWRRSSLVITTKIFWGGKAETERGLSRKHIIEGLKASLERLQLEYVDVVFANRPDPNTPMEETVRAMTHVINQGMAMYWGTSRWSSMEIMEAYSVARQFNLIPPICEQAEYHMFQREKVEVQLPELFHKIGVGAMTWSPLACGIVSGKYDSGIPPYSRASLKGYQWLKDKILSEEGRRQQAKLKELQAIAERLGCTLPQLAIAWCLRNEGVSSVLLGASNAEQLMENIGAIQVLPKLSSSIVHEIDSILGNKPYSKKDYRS
Sequence of Alpha-2C adrenergic receptor (Homo sapiens) (P18825 whole entry, looked up): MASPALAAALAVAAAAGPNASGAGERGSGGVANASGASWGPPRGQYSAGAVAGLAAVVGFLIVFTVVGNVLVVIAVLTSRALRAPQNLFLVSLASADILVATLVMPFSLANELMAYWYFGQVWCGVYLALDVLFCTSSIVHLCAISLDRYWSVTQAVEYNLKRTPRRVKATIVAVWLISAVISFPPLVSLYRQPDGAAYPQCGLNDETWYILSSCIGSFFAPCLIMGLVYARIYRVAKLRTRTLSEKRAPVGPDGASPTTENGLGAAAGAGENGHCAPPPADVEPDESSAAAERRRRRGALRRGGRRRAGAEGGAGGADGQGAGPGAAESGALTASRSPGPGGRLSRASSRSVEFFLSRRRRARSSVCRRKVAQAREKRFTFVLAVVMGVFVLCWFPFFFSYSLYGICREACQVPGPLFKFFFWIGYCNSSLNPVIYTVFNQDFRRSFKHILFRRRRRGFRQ

SMILES | cell count [1] | inhibition [1] | inhibition of aggregation [2] | nuclei count [2] [%] | inhibition [3] | nuclei count [3] [%] | fluorescence slope [4] | NADPH fluorescence slope [5] | slope [6] | inhibition [7] | inhibition [8]
C/C(Cl)=C/Cn1c(SCc2ccc(Cl)cc2)nc2c1c(=O)[nH]c(=O)n2C | 551 | -9.4% (inactive) | 10.9% (inactive) | 108 | 15% (inactive) | 96.1 | -0.513 (inactive) | -2.3e-05 (inactive) | 0.00751 (inactive) | 4.08% (inactive) | 12% (inactive)
COCc1[nH]nc2c1C(c1cc(OC)c(O)c(OC)c1)C(C#N)=C(N)O2 (configuration not stated) | 397 | -1.6% (inactive) | -17% (inactive) | 115 | -26.1% (inactive) | 117 | -0.502 (inactive) | -4.1e-05 (inactive) | 0.0049 (inactive) | 17.4% (inactive) | 21.1% (inactive)
CCOCCCNC(=O)Cn1cc2c(n1)CCCCC2 | 486 | -2.3% (inactive) | 19.4% (inactive) | 88.9 | -25.4% (inactive) | 109 | -0.605 (inactive) | -1.2e-05 (inactive) | 0.00693 (inactive) | 3.75% (inactive) | 19.9% (inactive)
Cn1c(-c2cc(Br)ccc2O)n[nH]c1=S | 440 | 5.5% (inactive) | -2.6% (inactive) | 109 | -76.5% (inactive) | 118 | -0.51 (inactive) | 4.9e-05 (inactive) | 0.00989 (inactive) | -4.65% (inactive) | -14.4% (inactive)
COCCn1nnnc1C(C(C)C)N1CCN(C(=O)c2ccco2)CC1 (configuration not stated) | 314 | 1.6% (inactive) | 10% (inactive) | 85.2 | -23.9% (inactive) | 121 | -0.511 (inactive) | 4.3e-05 (inactive) | 0.00753 (inactive) | -9.3% (inactive) | -17.2% (inactive)
O=C1c2ccccc2C(=O)N1CCC(=O)N1CCc2ccccc21 | 359 | 5.9% (inactive) | 22.4% (inactive) | 92.8 | -71.6% (inactive) | 109 | -0.393 (inactive) | -2.1e-05 (inactive) | 0.005 (inactive) | -1.4% (inactive) | -26.2% (inactive)
CCOc1ccc(S(=O)(=O)n2nc(C)cc2C)c2ccccc12 | 355 | -5.4% (inactive) | 0.3% (inactive) | 108 | -52.3% (inactive) | 115 | -0.347 (inactive) | 2e-05 (inactive) | 0.00571 (inactive) | -0.884% (inactive) | -17.2% (inactive)
CCOc1ccc(-c2cc(C(=O)N3CCN(c4ccccn4)CC3)c3ccccc3n2)cc1 | 619 | 7.9% (inactive) | -11.8% (inactive) | 86.4 | -19.3% (inactive) | 111 | -0.473 (inactive) | -6.7e-06 (inactive) | 0.00673 (inactive) | 34% (inactive) | -64.8% (inactive)
CCOC(=O)c1cc2sc(C)cc2n1CC(=O)NCc1ccc(F)cc1 | 560 | -19.6% (inactive) | -31% (inactive) | 98.7 | -35.8% (inactive) | 124 | -0.382 (inactive) | -4.5e-05 (inactive) | 0.00466 (inactive) | 6.92% (inactive) | 16.7% (inactive)
CC1(C)CC(=O)CC(C2(O)C(=O)N(Cc3ccccc3)c3ccccc32)O1 (configuration not stated) | 500 | -2.4% (inactive) | -3.9% (inactive) | 82.2 | -9.4% (inactive) | 120 | -0.548 (inactive) | 1.3e-05 (inactive) | 0.00527 (inactive) | -9.58% (inactive) | -5.31% (inactive)
COc1ccc(-c2cc(O)cc(O)c2)cc1 | 397 | -10.3% (inactive) | -11% (inactive) | 103 | -25% (inactive) | 98.8 | -0.49 (inactive) | -7.1e-05 (inactive) | 0.00555 (inactive) | -15.5% (inactive) | -88.2% (inactive)
Cc1c(C(=O)OC2CCCCC2)[nH]c2c1C(=O)CC(C)(C)C2 | 342 | -8.9% (inactive) | -22% (inactive) | 108 | 14.6% (inactive) | 68.9 | -0.407 (inactive) | -9.3e-06 (inactive) | 0.00193 (inactive) | -3% (inactive) | -13.3% (inactive)
CCn1nc(CC(=O)Nc2nnc(CC(=O)N3CCCCC3)s2)c2ccccc2c1=O | 385 | 0.2% (inactive) | 2.9% (inactive) | 104 | -289% (inactive) | 95.9 | -0.437 (inactive) | -2.5e-05 (inactive) | 0.00348 (inactive) | 8.15% (inactive) | 25.2% (inactive)
CCOc1cc(C(=O)N(C)Cc2cc3cc(OC)ccc3[nH]c2=O)cc(OCC)c1OCC | 394 | 4% (inactive) | 18.6% (inactive) | 83.8 | -174% (inactive) | 211 | -0.207 (inactive) | -1.5e-05 (inactive) | 0.00515 (inactive) | 15.8% (inactive) | 18.6% (inactive)
COc1cccc(-c2cc(C(F)(F)F)nc(NCc3ccco3)n2)c1 | 449 | 1.7% (inactive) | 28.6% (inactive) | 97.3 | -25.2% (inactive) | 94.3 | -0.469 (inactive) | -5.6e-06 (inactive) | 0.00562 (inactive) | -7.28% (inactive) | 19.1% (inactive)
CN(C)CCCN1C(=O)C(=O)/C(=C(/O)c2ccncc2)C1c1cccc(Br)c1 (configuration not stated) | 245 | -2.8% (inactive) | -9.4% (inactive) | 94.1 | 1.2% (inactive) | 103 | -0.612 (inactive) | -7.1e-05 (inactive) | 0.00373 (inactive) | -6.87% (inactive) | -3.17% (inactive)
CCCCP(=O)(CCCC)Cc1ccccc1O | 363 | -1.6% (inactive) | 0.1% (inactive) | 91.9 | -39.4% (inactive) | 97.4 | -0.474 (inactive) | -0.000131 (inactive) | 0.00605 (inactive) | -4.65% (inactive) | 9.82% (inactive)
COc1ccc(S(=O)(=O)N2CCC(C(=O)NCc3ccco3)CC2)cc1 | 245 | -0.2% (inactive) | 1.8% (inactive) | 99.6 | -290% (inactive) | 114 | -0.418 (inactive) | -2.7e-05 (inactive) | 0.00415 (inactive) | 7.79% (inactive) | 9.56% (inactive)
CC1CC(C)CN(CCCNC(=O)c2ccc3c(c2)NC(=O)C(N2CCCCC2)S3)C1 (configuration not stated) | 395 | -7.7% (inactive) | -6.5% (inactive) | 101 | -14.9% (inactive) | 113 | -0.317 (inactive) | 6.4e-06 (inactive) | 0.00531 (inactive) | -18.6% (inactive) | -14.5% (inactive)
CCOC(=O)N1CCN(C(=O)c2n[nH]c(=O)c3ccccc23)CC1 | 515 | -9.4% (inactive) | -7.2% (inactive) | 107 | -37.5% (inactive) | 80.9 | -0.591 (inactive) | -2.8e-05 (inactive) | 0.00361 (inactive) | -11.6% (inactive) | -3.48% (inactive)
C/C=C/COC(=O)c1[nH]c2c(c1C)C(=O)CC(c1ccc(N(C)C)cc1)C2 (configuration not stated) | 699 | 1.8% (inactive) | 14.4% (inactive) | 79.6 | -46.6% (inactive) | 115 | -0.543 (inactive) | -2.2e-05 (inactive) | 0.00679 (inactive) | -29.1% (inactive) | -68.7% (inactive)
COc1ccc(N(CC(=O)Nc2ccc3c(c2)OCO3)S(=O)(=O)c2c(C)nn(C)c2C)cc1 | 538 | 11.9% (inactive) | 17.9% (inactive) | 51 | -46% (inactive) | 105 | -0.57 (inactive) | -4.5e-06 (inactive) | 0.00577 (inactive) | 10.2% (inactive) | 17.3% (inactive)
O=[n+]1c2c(n([O-])c3c1CCCC3)CCCC2 | 658 | 5.8% (inactive) | -17.7% (inactive) | 109 | 54.7% (inactive) | 75.8 | -0.399 (inactive) | -6.5e-05 (inactive) | 0.00619 (inactive) | 11.8% (inactive) | 24% (inactive)
Cc1ccccc1NC(=O)CSc1nc(N)c(C#N)c(-c2cccs2)c1C#N | 440 | -0.3% (inactive) | -16.8% (inactive) | 110 | -12.2% (inactive) | 98.8 | -0.475 (inactive) | -4.8e-05 (inactive) | 0.00696 (inactive) | 11.6% (inactive) | 14.3% (inactive)
O=C(Nc1nc(-c2ccncc2)cs1)C1COc2ccccc2O1 (configuration not stated) | 646 | -4.9% (inactive) | -3.1% (inactive) | 118 | -28.4% (inactive) | 119 | -0.608 (inactive) | -3.7e-05 (inactive) | 0.00702 (inactive) | -5.76% (inactive) | -29.4% (inactive)
C/C=C/CSc1nc2c(c(=O)[nH]c(=O)n2C)n1Cc1ccc(C)cc1 | 693 | -6.9% (inactive) | -5% (inactive) | 116 | -43.7% (inactive) | 112 | -0.542 (inactive) | -3.9e-05 (inactive) | 0.0074 (inactive) | -3.97% (inactive) | 18.2% (inactive)
CCSC1=C(C#N)C(c2ccccc2OC)CC(=O)N1 (configuration not stated) | 631 | -1.9% (inactive) | -4.5% (inactive) | 86.7 | -16.2% (inactive) | 106 | -0.436 (inactive) | 1.7e-05 (inactive) | 0.00579 (inactive) | -0.399% (inactive) | 17.9% (inactive)
